# Screening data deposited in PubChem BioAssay by National Center for Advancing Translational Sciences (NCATS).
# The list is not random: actives were taken first. Their share in the collection is about 6.2%.
# KB-V1 MDR tox – qHTS assay for MDR1-selective chemotherapeutics: Primary screen using the drug-selected MDR subline cells KB-V1; KB-V1 MDR cells viability, CellTiter-Glo, 72 h; Potency, µM (doses to about 46.1 µM), hits mostly cytotoxic; hit rate 3.4% among 400,000; AID 1347076, 2019; note: % is set by controls: 0 for no effect and ±100 for the full control effect; nearly all actives have a fitted effect of over 60% in size
#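 Compound-treated KB-V1 multidrug-resistant cells, 72 h, 37 degrees C; viability by CellTiter-Glo. Fitted qHTS curves give the values.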
# KB-3-1 cytotox – qHTS assay for MDR1-selective chemotherapeutics: Primary screen using the parental adenocarcinoma cell KB-3-1; KB-3-1 viability, CellTiter-Glo ATP luminescence, 72 h; Potency, µM (top dose mostly 46.1 µM), hits mostly cytotoxic; hit rate 1.4% among 400,000; note: % is set by controls: 0 for no effect and ±100 for the full control effect; nearly all actives have a fitted effect of over 60% in size
#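 Parental KB-3-1 viability, qHTS format: 72 h compound exposure, 37 °C; CellTiter-Glo; media-only wells and DMSO plates as controls; concentration-effect fits on corrected data.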
# ATXN2 expr inh – Primary qHTS for Inhibitors of ATXN expression; HEK-293 ATXN2-luciferase reporter, luminescence, 24 h; Potency, µM (titrated, usually from 57 µM), inactives show top-dose activity change, negative = inhibition, actives largely listed as inhibitors; hit rate 0.72% among 360,000; note: % is set by controls: 0 for no effect and ±100 for the full control effect; nearly all actives have a fitted effect of over 55% in size
#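 ATXN2-luciferase reporter cells (luciferase flanked by upstream and downstream ATXN2 gene portions) were treated 24 h at 37 °C with compounds at up to 57 uM. SteadyGlo luminescence gave expression; GF-AFC fluorescence gave viability.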
# HT1080 IDH1KD tx – qHTS for induction of synthetic lethality in tumor cells producing 2HG: qHTS for the HT-1080-IDH1KD cell line; HT-1080 IDH1 knockdown viability, ATP luminescence, 48 h; hit rate 2% among 360,000; Potency, µM (series often up to 46.1 µM), for inactives: top-dose activity, negative = toxicity, usual class: cytotoxic; AID 686971, 2013;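 note: 0% = DMSO wells and -100% = cell-free medium wells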
#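 Cytotoxicity counter-line: IDH1KD HT-1080, 48 h, CellTiter-Glo. Curves classed by r2, magnitude and activity.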
# HT1080NT lethal – qHTS for induction of synthetic lethality in tumor cells producing 2HG: qHTS for the HT-1080-NT fibrosarcoma cell line; Potency, µM (highest dose often 46.1 µM), for inactives: at the highest dose activity, negative = less viability, hits mostly cytotoxic; hit rate 1.6% among 360,000; HT-1080-NT fibrosarcoma viability, CellTiter-Glo ATP luminescence, 48 h;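 note: NT is the 2HG producing partner of a matched IDH1 knockdown line; 0% = DMSO-treated cells and -100% = media-only wells without cells; nearly all actives have a fitted effect of over 55% in size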
#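 HT-1080-NT; 750 cells/well; 5% FBS RPMI; 48 h compound, 37 degrees C; CellTiter-Glo luminescence; curve fitting and curve-class assignment.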
# S2 tox – Viability Counterscreen for Primary qHTS for Inhibitors of ATXN expression | Potency, µM (doses to about 56.7 µM), hits mostly cytotoxic | hit rate 0.49% among 400,000 | S2 cells (HEK-293 line with an ATXN2-luciferase reporter) viability, CellTiter-Fluor protease fluorescence, 24 h; note: nearly all actives have a fitted effect of over 40% in size
# Starred values were filed as active, the others as inactive; i = inactive; ? = inconclusive; . = no result given; [ ] = another dose, or the depositor's remark. Calls come from the whole dose curve; as a rule, active = well fitted curve in the direction sought with a large enough effect; inconclusive = small, poorly fitted or top-dose-only effect, or another doubt; inactive = no such curve, though single readings can be large; an effect the other way counts as inactive or inconclusive. Potency is the fitted concentration of half-maximal effect.
SMILES,KB-V1 MDR tox,KB-3-1 cytotox,ATXN2 expr inh,HT1080 IDH1KD tx,HT1080NT lethal,S2 tox
COc1ccc(C(=O)NNc2ccccc2)cc1,i,i,-1%,-10%,?,i
CCOc1ccc(S(=O)(=O)N(CC(=O)N/N=C/c2ccc(-c3ccc([N+](=O)[O-])cc3)o2)c2ccccc2)cc1,?,?,-7%,-24%[9.24 µM],13µM*,i
Cc1ccc(-c2noc(CCC(=O)NCC3CCCO3)n2)cc1 (centres undefined),21µM*,i,11%,-23%,-14%,i
CCOC(=O)c1c(C=O)c(C)n(Cc2ccc(C)cc2)c1C,?,?,-20%,?,-22%,?
CCOc1ccc(NC(=S)Nc2cccc3cnccc23)cc1,15µM*,i,-6%,-2%,-5%,?
NNC(=O)C(=O)Nc1ccc(O)cc1,i,?,.,?,7.3µM*,i
Cc1nc2c3cc(Cl)ccc3n(CCN3CCOCC3)c2s1,?,?,-37%,21µM*,23µM*,i
Cc1n[nH]c(C)c1S(=O)(=O)N(CC(=O)NCc1ccccc1Cl)c1ccc(C(C)C)cc1,i,i,?,.,.,32µM*
COc1ccc(-c2n(CC(=O)OC3CC(C)CCC3C(C)C)c3ccccc3[n+]2C)cc1 (centres undefined),?,?,7.5µM*,5.8µM*,6.5µM*,?
CCC(Oc1ccccc1)C(=O)N(Cc1ccccc1)c1ccccn1 (centres undefined),16µM*,?,-6%,-6%,0%,i
CCN(CC)CCOC(=O)c1ccc(N)cc1Cl,.,.,.,.,.,i
CCC(=O)c1ccc2c(c1)N(CCCN(C)C)c1ccccc1S2,i,i,?,23µM*,23µM*,?
O=C(CN1CCC(NC(=O)c2cccc(F)c2)CC1)NCc1ccccc1F,18µM*,i,-2%,0%,2%,?
CCOC(=O)c1cnc2ccc(C)cc2c1Sc1ccc(F)cc1,?,?,16%,?,?,i
CCc1ccc(CN2CCN(S(=O)(=O)Cc3ccccc3)CC2)cc1,10µM*,i,-12%,-19%,-18%,i
CCOC(=O)c1sc(=N)n(-c2ccc(OC)cc2)c1C,i,i,4%,-2%,0%,i
CC(C)CN(C(=O)COC(=O)C12CC3CC(CC(O)(C3)C1)C2)c1c(N)n(Cc2ccccc2)c(=O)[nH]c1=O,i,i,.,10%,14%,i
CCC(c1nnnn1-c1ccc2c(c1)OCCO2)N1CCN(c2ccccc2)CC1 (centres undefined),i,?,-17%,-8%,1%,i
COc1ccc(C(Nc2cc(C)ccn2)c2ccc3ccc(C)nc3c2O)cc1 (centres undefined),i,i,1%,-8%,-20%,i
COC(=O)[C@@H]1[C@@H](C#N)C2(c3ccccc3-c3ccccc32)N(c2ccc(Cl)cc2)N1C#N,?,?,10µM*,23µM*,23µM*,28µM*
COc1ccc(C)cc1Nc1nc(N)c2cc(OC)c(OC)cc2n1,?,i,?,18µM*,?,?
O=C(NCc1ccccc1Cl)c1ccc2sc([C@@H]3O[C@H](CO)[C@H](O)[C@H](O)[C@H]3O)nc2c1,i,i,20%,1%,2%,i
CC(C)(C)OC(=O)N[C@@H](Cc1ccccc1)c1nnc(S(=O)(=O)Cc2cccc(F)c2)o1,18µM*,18µM*,?,23µM*,?,.
Cc1ccc(C)c(C(=O)N2CCC(C3(c4ccccn4)NC(=O)N(CC4CCCO4)C3=O)CC2)c1 (centres undefined),.,.,.,.,.,i
COc1ccc(Cc2ccc(NC(N)=O)cc2)cc1-c1cccc(Cl)c1,.,.,4%,.,.,.
SMILES,KB-V1 MDR tox,KB-3-1 cytotox,ATXN2 expr inh,HT1080 IDH1KD tx,HT1080NT lethal,S2 tox
N#C/C(=C\C1CC=CCC1)c1nc2ccccc2[nH]1 (centres undefined),13µM*,?,-3%,?,?,i
COc1ccc(C(=O)/C(C#N)=N/Nc2ccc([N+](=O)[O-])cc2)cc1,8.2µM*,2.3µM*,.,5.8µM*,?,.
CC(=O)Nc1scc(C)c1-c1nc2ccccc2s1,i,i,8%,-26%,-20%,.
Cc1ccc(-n2ncc(C(=O)NCc3ccc4c(c3)OCO4)c2C2CCN(C(=O)OC(C)(C)C)CC2)cc1C,i,i,.,.,.,.
COc1cc(Br)c(CC(=O)NC2CC2)cc1OC,i,i,1%,-3%,-1%,i
O=C(c1ccc(OC2CCN(Cc3ccc(C(F)(F)F)cc3)CC2)cc1)N1CCCCC1,i,i,-16%,16%,13%,i
CCOc1ccccc1C(=O)N[C@H](C(=O)OCc1cc([N+](=O)[O-])cc2c1OCOC2)C(C)C,5.8µM*,i,-19%,?,-2%,?
Cc1ccc(C(=O)N2[C@@H]3CN(C)C(=O)[C@@]2(C)[C@H]2C(=O)N(C)C(=O)[C@@H]32)cc1,i,i,9%,10%,22%,i
CC(=O)NC1=C(NC2CCS(=O)(=O)C2)C(=O)c2ccccc2C1=O (centres undefined),i,?,-27%,-9%,-10%,?
COc1ccc(NC(=O)c2ccc3c(c2)CCN3S(C)(=O)=O)cc1,?,i,.,4%,11%,i
Cc1ccc(-c2nc3ccccc3[nH]2)cc1NC(=O)COc1cccc(C)c1C,i,?,-12%,.,.,i
Cc1cccc(Cn2c(SCc3ccc(C(=O)NCc4ccccc4F)cc3)nc3cccnc32)c1,15µM*,?,-5%,.,.,?
CCOc1ccc(/C=C2\SC(=O)N(CCNC(=O)C3COc4ccccc4O3)C2=O)cc1OC (centres undefined),16µM*,i,?,-4%,-4%,?
CCOc1ccccc1NC(=O)c1cc(C(=O)c2cc(OC)ccc2O)coc1=N,12µM*,i,3%,1%,-3%,i
Cc1cnc(C(=O)N(CCCn2ccnc2)C2C(=O)Nc3ccccc3N=C2c2ccccc2)cn1 (centres undefined),i,i,4%,18%,7%,i
c1ccc(-c2nnnn2-c2ccccc2)cc1,i,i,-20%,0%,5%,i
